This passage reports PBM binding z-score results from the supplement of paper PMC6555819.

The first test relates to PXR:RXRa (NR concentration 270 nM, RXRa partner concentration 90 nM). The experiment in a line: PBM binding z-score (relative to random genomic background probes); higher = stronger binding; sequences stand for … in GC…GCGATTGACAGCGTAGAATGAAGG
The method, boiled down:
(§1)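 Probes were double-stranded and carried 34-nt variable regions with direct-repeat seeds, single-nucleotide variants, half-site ablations and random human genomic background sequences, printed on custom Agilent 4×180K protein-binding microarrays. Arrays were incubated 1 h with ligand-free nuclear receptor dimers in PBS pH 7.4, 2% milk, 0.02% Triton X-100, 1 mM DTT, 0.2 mg/mL BSA and 0.4 mg/ml salmon testes DNA. Antibodies against each partner (one per run) detected binding, and scanned fluorescence was regression-normalized. Binding z-scores use the random background probes as reference.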
Turning to CATGCTAGGTCAATGGTCAGCTAAAGCAGCTCGC, the PBM binding z-score turned out to be 0.721.
As for TTACCAAGGTGAAGGTCGTTGACCCCTCTGTAGA, the PBM binding z-score is 4.73.
The same measure, in the same setting: to TTACCAGGGTGAGCTGAGGTCGTTGATCCAACTC belongs 5.42.
Still for that read-out and setting: next, CCTACTGGGCCCTCAGGTCATTGATATCAACGTT: 1.43; ACTAGCAGGCTAAGGGTCACTCAAGATTAGTCCG: 3.45.
On the same count and under the same terms, to TCTTTTAGATCAGCAGGTTAAGAAAGCTGGCCAA belongs 0.321; to AGAATGAGGTTATTAAGTTCAGGGAATTGCGGTC, 5.65.
Sequence CGGCCTAGGTCAGGGCCAGTATAGGAGGAACGTT had a PBM binding z-score of 0.223.
Same read-out and setting: to ACTATTAGTTGACTGAGGGCAACCGATACGACGC belongs 1.06; to CATTACGGGTCACGAGGTTATAGCACGACGAGCG, 4.8.
Still for that read-out and setting: to CTACCAAGGTGAACAAGGTCATTGATTACTATTC belongs 4.92; to TCTGCTAGTTCAGTTGGTCAGCTAACGAGCTGCC, -0.0751; to GCTAGTTGGTCAGTAAAAGGTCACAAACCGGTCG, 4.8.
ATCGAGAGGTCGTGAGGTGAGTATACAGAAAGGC: the PBM binding z-score was 2.66.
The same measure, in the same setting: next, CGTCCAAGGTCAAACGTCAGTGAAGAGATGACGG: 4.43.
For the sequence ATTTCTAGGTAACCAAGTTCAGTGAATGCCGAAC, the PBM binding z-score was determined as 2.1.
In turn, CGTCAAAGTTCACGGTAACGTAACAGAAAGCAGC gave a PBM binding z-score of 4.93.
Still for that read-out and setting: next, TTACCAAGGTGAAAGGTCGTAGATGCACGCCTTG: 4.04; ATATCTAGGTAACCAAGTTCAGTGAATGCCGAAC: 2.01; ATCTCAAGGTAAAGTTCAGTGAAAGATCGATAGA: 2.26.
On the same count and under the same terms, next, CCTACTGGGCCATCAGGGCATTGATATCAACGTT: -0.679.
As for CCTATGAGTTGACCATAAGGGCAACCGAAGCTCG, the PBM binding z-score amounted to 1.1.
In turn, TCTGCTAGGTGAGTTGGTCAGCTAACGAGCTGCC had a PBM binding z-score of -0.323.
GGAACGAGGGCAAAGTTGCTAGCATCTGTCGACG registered a PBM binding z-score of 0.708.
Same read-out and setting: next, ATCGCTAGGTAAGACTCAGTTCAGTGAAGAACGC: 0.322; ATCTCAAGGTAACAAGTTCAGTGAAAGAGAGGAC: 1.88.
Consider CCTTACGGCTCACTGACAGGTTATAGCATTTGGA, for which the PBM binding z-score was 0.158.
In the case of TCTATTGGTTGAAGGGCAACCGACGAGTCCGTTT, the PBM binding z-score was 0.725.
Still for that read-out and setting: to TCTATTAGTTGAAGCGCAACCGACGAGTCCGTTT belongs 0.326; to CGCCCAAGGTCATAGGAGGTCAGTGAAGACAGAT, 6.51; to ATATCTAGGTTAAGGGTCATTCAGGTTGGTTCGC, 5.61.
Regarding CAAACTAGGTCACGAAAGGTCAAAGTAGAATGAC, the PBM binding z-score came to 6.93.
As for ACTATTAGTTGACTTAGGGCAACCGGTACGACGC, the PBM binding z-score was determined as 0.35.
Consider CAAACTAGGTCAAAGTCAAAGTCGGTTTGTGCCA, for which the PBM binding z-score came to 1.63.
On the same count and under the same terms, to CCTACTGGGCCATTCAGAGGTCATTTATCATATG belongs 4.91; to TCATATAGGTAAATGCTAGGTTAAAGTCCGATCT, 0.98; to TTACCAAGGTGAGGGTCGTTGATCCCTCTGTAGA, 0.865.
Turning to CCTAGCAGGCCAGGGTCAATCAAGCATTTCGCTT, the PBM binding z-score was 3.43.
Same read-out and setting: to TCTCAAAGTTCAAAGGTAACGTAAGTATCCACAC belongs 5.66; to ATATGTAGGTTATCGGGTCATTTAGTTTGCGCAT, 3.33.

In another test the test system is PXR homodimer (NR concentration 270 nM). The description is as above. The method in brief: as §1
In turn, CATGCTAGGTCAATGGTCAGCTAAAGCAGCTCGC gave a PBM binding z-score of -0.406.
For the sequence TTACCAAGGTGAAGGTCGTTGACCCCTCTGTAGA, the PBM binding z-score turned out to be 0.313.
The same measure, in the same setting: to TTACCAGGGTGAGCTGAGGTCGTTGATCCAACTC belongs 0.925; to CCTACTGGGCCCTCAGGTCATTGATATCAACGTT, 0.581.
On the same count and under the same terms, to ACTAGCAGGCTAAGGGTCACTCAAGATTAGTCCG belongs -0.319; to TCTTTTAGATCAGCAGGTTAAGAAAGCTGGCCAA, 0.072.
Turning to AGAATGAGGTTATTAAGTTCAGGGAATTGCGGTC, the PBM binding z-score turned out to be 13.8.
The same measure, in the same setting: next, CGGCCTAGGTCAGGGCCAGTATAGGAGGAACGTT: -0.954; ACTATTAGTTGACTGAGGGCAACCGATACGACGC: 1.3; CATTACGGGTCACGAGGTTATAGCACGACGAGCG: 0.703.
The same measure, in the same setting: next, CTACCAAGGTGAACAAGGTCATTGATTACTATTC: 6.61.
TCTGCTAGTTCAGTTGGTCAGCTAACGAGCTGCC had a PBM binding z-score of -0.641.
On the same count and under the same terms, to GCTAGTTGGTCAGTAAAAGGTCACAAACCGGTCG belongs 1.2.
As for ATCGAGAGGTCGTGAGGTGAGTATACAGAAAGGC, the PBM binding z-score was 0.102.
In turn, CGTCCAAGGTCAAACGTCAGTGAAGAGATGACGG displayed a PBM binding z-score of 0.834.
On to ATTTCTAGGTAACCAAGTTCAGTGAATGCCGAAC, for which the PBM binding z-score worked out at 1.89.
The same measure, in the same setting: next, CGTCAAAGTTCACGGTAACGTAACAGAAAGCAGC: 2.72.
TTACCAAGGTGAAAGGTCGTAGATGCACGCCTTG: the PBM binding z-score is 0.0928.
The same measure, in the same setting: next, ATATCTAGGTAACCAAGTTCAGTGAATGCCGAAC: 1.85.
ATCTCAAGGTAAAGTTCAGTGAAAGATCGATAGA displayed a PBM binding z-score of 2.1.
Still for that read-out and setting: next, CCTACTGGGCCATCAGGGCATTGATATCAACGTT: -0.548.
For CCTATGAGTTGACCATAAGGGCAACCGAAGCTCG, the PBM binding z-score turned out to be 0.421.
On the same count and under the same terms, next, TCTGCTAGGTGAGTTGGTCAGCTAACGAGCTGCC: -0.828; GGAACGAGGGCAAAGTTGCTAGCATCTGTCGACG: -0.31; ATCGCTAGGTAAGACTCAGTTCAGTGAAGAACGC: 0.471.
ATCTCAAGGTAACAAGTTCAGTGAAAGAGAGGAC yielded a PBM binding z-score of 2.27.
Same read-out and setting: next, CCTTACGGCTCACTGACAGGTTATAGCATTTGGA: 0.192; TCTATTGGTTGAAGGGCAACCGACGAGTCCGTTT: 0.614.
The same measure, in the same setting: next, TCTATTAGTTGAAGCGCAACCGACGAGTCCGTTT: 0.219; CGCCCAAGGTCATAGGAGGTCAGTGAAGACAGAT: 3.76; ATATCTAGGTTAAGGGTCATTCAGGTTGGTTCGC: 3.45.
Still for that read-out and setting: to CAAACTAGGTCACGAAAGGTCAAAGTAGAATGAC belongs 2.94; to ACTATTAGTTGACTTAGGGCAACCGGTACGACGC, 0.564; to CAAACTAGGTCAAAGTCAAAGTCGGTTTGTGCCA, -0.171.
With CCTACTGGGCCATTCAGAGGTCATTTATCATATG, the PBM binding z-score was 2.24.
In turn, TCATATAGGTAAATGCTAGGTTAAAGTCCGATCT showed a PBM binding z-score of 0.768.
On the same count and under the same terms, next, TTACCAAGGTGAGGGTCGTTGATCCCTCTGTAGA: -0.63; CCTAGCAGGCCAGGGTCAATCAAGCATTTCGCTT: -0.3; TCTCAAAGTTCAAAGGTAACGTAAGTATCCACAC: 4.17.
ATATGTAGGTTATCGGGTCATTTAGTTTGCGCAT came in with a PBM binding z-score of 4.87.
